Molecules are shown by their SMILES. Results filed as inconclusive are left out. Activity calls are given as the source filed them. The call rests on the fitted dose curve; in most records, active means well fitted curve in the direction sought with a large enough effect in the repeat runs; inconclusive means weak or mixed curves; inactive means no such curve, though single readings can be large; an effect the other way counts as inactive or inconclusive.

For test [1], the target named is Cytochrome P450 2C19 (Homo sapiens) (UniProt P33261). The experiment in a line: Cytochrome P450 Family 2 Subfamily C Member 19 (CYP2C19) small molecule antagonists: luciferase reporter qHTS assay (AID 1671197). Further: nearly all actives have a fitted effect of over 65% in size. In short, it runs like this: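 Luminescent readout of CYP2C19 activity: luciferin product detected 20 min after adding detection reagent. Before that, compound and enzyme-substrate mix preincubated 10 min at room temperature; NADPH-regenerating system started a 1 h, 37C reaction. Ketoconazole as positive control.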
Chain of Cytochrome P450 2C19 (Homo sapiens) (P33261 whole entry, looked up): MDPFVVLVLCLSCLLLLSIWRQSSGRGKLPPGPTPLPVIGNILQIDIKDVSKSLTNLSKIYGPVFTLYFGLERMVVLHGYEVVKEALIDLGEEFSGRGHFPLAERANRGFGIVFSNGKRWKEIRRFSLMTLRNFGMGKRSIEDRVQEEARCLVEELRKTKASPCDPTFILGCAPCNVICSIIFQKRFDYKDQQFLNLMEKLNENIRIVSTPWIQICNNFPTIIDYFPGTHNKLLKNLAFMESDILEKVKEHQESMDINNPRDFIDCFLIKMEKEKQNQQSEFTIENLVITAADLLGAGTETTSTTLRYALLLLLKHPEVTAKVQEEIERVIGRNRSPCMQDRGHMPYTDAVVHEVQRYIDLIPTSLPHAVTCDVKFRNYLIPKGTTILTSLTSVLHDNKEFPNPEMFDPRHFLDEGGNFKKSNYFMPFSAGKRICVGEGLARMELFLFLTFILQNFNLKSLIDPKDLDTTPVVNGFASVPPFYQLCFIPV

The target in test [2] is Cytochrome P450 1A2 (Homo sapiens) (UniProt P05177). The experiment in a line: Cytochrome P450 Family 1 Subfamily A Member 2 (CYP1A2) small molecule antagonists: luciferase reporter qHTS assay (AID 1671199). Further: nearly all actives have a fitted effect of over 50% in size. In short, it runs like this: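 Enzymatic CYP1A2 assay, human, luminescent: 10 min compound–enzyme–substrate preincubation, 1 h NADPH-dependent turnover, 20 min detection step, room temperature throughout. Reduced light indicates lower CYP1A2 activity.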
Chain of Cytochrome P450 1A2 (Homo sapiens) (P05177 whole entry, looked up): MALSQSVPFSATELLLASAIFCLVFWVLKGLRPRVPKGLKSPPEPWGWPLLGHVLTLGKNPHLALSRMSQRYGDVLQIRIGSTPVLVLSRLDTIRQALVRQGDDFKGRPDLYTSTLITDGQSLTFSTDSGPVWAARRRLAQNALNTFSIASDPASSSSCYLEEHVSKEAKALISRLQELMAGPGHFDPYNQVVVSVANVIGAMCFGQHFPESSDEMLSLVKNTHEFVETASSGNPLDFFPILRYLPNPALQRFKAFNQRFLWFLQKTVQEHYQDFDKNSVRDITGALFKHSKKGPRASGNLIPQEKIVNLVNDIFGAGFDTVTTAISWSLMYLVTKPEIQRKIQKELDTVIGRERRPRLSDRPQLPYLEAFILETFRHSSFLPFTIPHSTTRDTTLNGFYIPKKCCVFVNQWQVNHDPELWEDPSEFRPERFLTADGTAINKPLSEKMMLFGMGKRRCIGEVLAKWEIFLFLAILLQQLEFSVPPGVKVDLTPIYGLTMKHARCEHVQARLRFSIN
A general note: Reporter assays use an easily measured gene product as a stand-in for the process of interest.

In test [3] the target is Voltage-gated inwardly rectifying potassium channel KCNH2 (Homo sapiens) (UniProt Q12809). The test can be described thus: Human Ether-a-go-go-Related Gene (hERG) channel small molecule antagonists: fluorescence cell-based qHTS assay (AID 1671200). Further: nearly all actives have a fitted effect of over 50% in size. Put shortly:
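Measured: Tl+ flux via fluorescence (480/540 nm) in hERG-expressing U2OS cells after 1 h dye loading at room temperature.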
(In general: Block of hERG is tested as a sign of cardiac risk.)

Test [4] concerns the target Cytochrome P450 3A4 (Homo sapiens) (UniProt P08684). The experiment in a line: Cytochrome P450 Family 3 Subfamily A Member 4 (CYP3A4) small molecule antagonists: luciferase reporter qHTS assay (AID 1671201). Further: nearly all actives have a fitted effect of over 50% in size. Put shortly: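 Setup: enzyme-substrate mix, compound pin transfer, 10 min RT. Reaction: NADPH regeneration solution, 1 h RT. Readout: detection reagent stops turnover, luminescence measured after 20 min, expressed in relative luminescence units.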
Potency means the concentration at half of the fitted maximal effect.

Chain of Voltage-gated inwardly rectifying potassium channel KCNH2 (Homo sapiens) (Q12809 whole entry, looked up): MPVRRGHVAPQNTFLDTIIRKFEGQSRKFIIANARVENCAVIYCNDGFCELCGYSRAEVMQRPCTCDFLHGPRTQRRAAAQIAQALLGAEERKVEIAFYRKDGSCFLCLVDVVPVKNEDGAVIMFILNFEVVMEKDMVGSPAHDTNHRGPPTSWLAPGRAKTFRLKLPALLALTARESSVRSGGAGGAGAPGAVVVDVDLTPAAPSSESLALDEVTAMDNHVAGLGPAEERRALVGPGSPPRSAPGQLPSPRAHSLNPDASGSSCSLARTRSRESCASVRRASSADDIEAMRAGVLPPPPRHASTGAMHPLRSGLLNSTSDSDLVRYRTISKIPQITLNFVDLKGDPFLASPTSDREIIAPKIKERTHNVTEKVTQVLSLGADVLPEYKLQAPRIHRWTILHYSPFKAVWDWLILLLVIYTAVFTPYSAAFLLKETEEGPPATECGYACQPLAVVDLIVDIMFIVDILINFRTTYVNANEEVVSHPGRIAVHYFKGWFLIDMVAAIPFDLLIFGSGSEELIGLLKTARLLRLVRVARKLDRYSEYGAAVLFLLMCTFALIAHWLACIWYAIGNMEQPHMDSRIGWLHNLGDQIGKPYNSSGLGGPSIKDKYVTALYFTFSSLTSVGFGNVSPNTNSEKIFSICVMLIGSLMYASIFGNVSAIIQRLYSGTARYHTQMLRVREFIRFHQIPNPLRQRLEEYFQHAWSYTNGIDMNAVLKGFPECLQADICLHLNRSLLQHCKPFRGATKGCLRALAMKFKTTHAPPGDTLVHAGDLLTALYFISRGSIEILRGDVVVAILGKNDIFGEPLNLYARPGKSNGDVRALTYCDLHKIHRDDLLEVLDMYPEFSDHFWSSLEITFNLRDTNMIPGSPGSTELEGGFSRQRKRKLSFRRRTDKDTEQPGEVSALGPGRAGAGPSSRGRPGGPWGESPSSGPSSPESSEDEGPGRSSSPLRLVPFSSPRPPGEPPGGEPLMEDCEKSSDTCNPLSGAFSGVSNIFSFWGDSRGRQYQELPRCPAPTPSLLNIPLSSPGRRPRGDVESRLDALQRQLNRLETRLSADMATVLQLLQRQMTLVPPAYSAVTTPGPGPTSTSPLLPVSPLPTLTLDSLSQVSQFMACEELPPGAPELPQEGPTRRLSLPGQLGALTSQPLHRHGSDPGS
Chain of Cytochrome P450 3A4 (Homo sapiens) (P08684 whole entry, looked up): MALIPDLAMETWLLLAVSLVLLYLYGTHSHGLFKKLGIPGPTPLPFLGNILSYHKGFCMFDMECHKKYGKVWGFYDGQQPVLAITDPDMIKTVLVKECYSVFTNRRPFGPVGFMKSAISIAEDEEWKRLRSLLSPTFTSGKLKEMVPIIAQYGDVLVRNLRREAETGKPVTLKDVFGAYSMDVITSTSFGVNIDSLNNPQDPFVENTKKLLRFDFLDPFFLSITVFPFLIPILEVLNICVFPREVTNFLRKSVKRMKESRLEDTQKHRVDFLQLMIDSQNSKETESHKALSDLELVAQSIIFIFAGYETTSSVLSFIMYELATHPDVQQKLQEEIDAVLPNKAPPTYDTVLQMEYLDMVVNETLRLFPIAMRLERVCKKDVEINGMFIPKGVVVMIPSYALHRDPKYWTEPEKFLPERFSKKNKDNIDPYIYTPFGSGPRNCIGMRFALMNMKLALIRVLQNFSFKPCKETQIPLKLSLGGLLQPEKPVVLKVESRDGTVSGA

With `CC1=C(CC=O)C(C)(C)CCC1`, the Potency entry in test [1], in test [2] and in test [3] was “inactive” each time.
As for `C(=C\c1ccccc1)/c1ccccc1`, the Potency is 44.4 µM (active) in test [1] and 4.99 µM (active) in test [2]. The Potency result in test [3] is “inactive”.
Take `O=C(O)c1ccc(OCCCOc2ccc(C(=O)O)cc2)cc1`: the Potency result in test [1], in test [2], in test [3] and in test [4] was “inactive” in each case.
For `O=C1NC(=O)c2cc([N+](=O)[O-])ccc21`, the figures for the Potency in test [1], in test [2] and in test [4] were 71.6 µM (active), 28.5 µM (active) and 32 µM (active), respectively. Further, the Potency result in test [3] was “inactive”.
Regarding `CC(=O)[C@H]1[C@H](C#N)C[C@H]2[C@@H]3CC=C4C[C@@H](O)CC[C@]4(C)[C@H]3CC[C@@]21C`, the Potency result in test [1], in test [2] and in test [3] was “inactive” throughout.
Take `CC(=O)Oc1ccc([N+](=O)[O-])cc1CCl`: the Potency result in test [1], in test [2], in test [3] and in test [4] was “inactive” throughout.
Take `O=Cc1c2ccccc2c(Cl)c2ccccc12`: the Potency entry in test [1], in test [3] and in test [4] was “inactive” each time. For the same compound, the Potency in test [2] is 1.38 µM (active).
On to `O=C(/C=C/c1ccccc1)OCCc1ccccc1`, for which the Potency in test [1] was 20 µM (active); in test [2], 6.33 µM (active); in test [3], 49 µM (active). The Potency result in test [4] was “inactive”.
As to `CCCCCCNC(=O)n1cc(F)c(=O)[nH]c1=O`, in test [1], the Potency was 34.7 µM (active). Further, the Potency result in test [2], in test [3] and in test [4] was “inactive” throughout.
On to `COc1ccc(OC(=O)N(CC(=O)O)Cc2ccc(OCCc3nc(-c4ccccc4)oc3C)cc2)cc1`, for which the Potency entry in test [1], in test [3] and in test [4] was “inactive” in each case. In addition, the Potency in test [2] is 17.4 µM (active).
`NCCNCCO`: the Potency result in test [1], in test [2], in test [3] and in test [4] was “inactive” each time.
`CCCCCC#CC(=O)OC`: the Potency entry in test [1], in test [2], in test [3] and in test [4] was “inactive” in each case.
On to `CCOC(=O)c1ccc(I)cc1`, for which the results for the Potency in test [1] and in test [2] were 80.4 µM (active) and 10.1 µM (active), respectively. The Potency result in test [3] and in test [4] was “inactive” each time.

For the origin of these results see PubChem BioAssay (Tox21).
